A selection: hits, their analogues and other compounds. The true share with any hit is near 1.8%.
MsrA inh: bovine MsrA inhibition | purified bovine MsrA, absorbance read-out | inhibition, % at 15.5 µM | actives 0.75% (n = 360,000); in the data active = inhibition above about 4.5%;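 also: 0% = vehicle wells with enzyme and 100% = reference inhibitor wells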
m5-HT2A agonist: mouse HTR2A agonism via beta-arrestin recruitment. P35363. CHO-K1 mHTR2A beta-arrestin complementation, luminescence; percent of 30 µM serotonin response. activation, % at 7.6 µM. actives 0.66% (n = 360,000). AID 624169;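 active = activation above a run cutoff, the mean activation of all tested compounds plus 3 SD, cut at about 14% in these data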;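 also: 0% = plate median of compound wells and 100% = 30 µM serotonin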
GC-A act: GC-A (human) enzyme activation; P16066; HEK293 GC-A cells, cGMP TR-FRET, EC30 ANP; 0% at EC30 ANP, 100% saturating ANP; activation, % at 10 µM; actives 0.14% (n = 370,000); in the data active = activation above about 40%
NPR2 activator: GC-B (human) receptor activation; P20594; HEK293-GC-B cells, CNP EC30, cGMP TR-FRET; 0% at EC30 CNP, 100% saturating CNP; activation, % at 10 µM; actives 0.11% (n = 370,000);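 active = activation at 10 µM reaching about 35% in either raw or pattern-adjusted values, limit read from the data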
bovine MsrA act: bovine methionine sulfoxide reductase A activation | purified bovine MsrA, absorbance read-out | activation, % at 10.6 µM | actives 0.3% (n = 360,000); in the data active = activation above about 7.5%;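 also: 0% = vehicle and 100% = reference activator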
MsrA act confirm: confirmation of bovine methionine sulfoxide reductase A activators; shares compounds with bovine MsrA act; purified bovine MsrA, absorbance read-out; activation, % at 10.6 µM; actives 12% (n = 1,000); in the data active = activation above about 4%;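 also: enzyme coupled to thioredoxin and thioredoxin reductase with NADPH; 0% = vehicle wells and 100% = reference activator wells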
* = called active by the depositor; · = no result shown.

SMILES	MsrA inh	m5-HT2A agonist	GC-A act	NPR2 activator	bovine MsrA act	MsrA act confirm
CC1(C)NC(=O)N(c2ccccc2Cl)C1(C)NO (stereo not given)	0.5	9.1	2.6	5.5	10.8*	-3.2
O=C(NCc1ccccc1)Nc1cccn(Cc2ccccc2Cl)c1=O	1.9	-8.3	-3.4	-0.4	9.1*	-1.6
CCc1nnc(N/N=C/c2cccs2)n1N	1.6	5.8	-2.2	-2.6	8.1*	-2.1
O=C(N/N=C/c1ccc([N+](=O)[O-])s1)c1cccc(Br)c1	0.6	-2.5	-7.0	-2.8	8.7*	6.6*
CCCn1c(-c2cccs2)nc2nc3ccccc3nc21	4.4	-1.8	3.8	9.0	-4.5	·
COc1nc(OC)nc(N2CCC(C(=O)N(C)Cc3ccccc3F)CC2)n1	·	·	0.1	0.0	·	·
Cc1[nH]c(-c2ccc(F)cc2)cc1C(=O)N1CCN(c2ccc(Cl)cc2)CC1	-0.8	5.9	-1.3	-3.7	8.3*	-0.6
CC(=O)CC[C@@H]1CC[C@]2(CCCN(C(=O)c3ccco3)C2)O1	·	·	3.7	-7.1	·	·
Cc1ccc(-c2nc3ncccc3o2)cc1N	1.1	0.7	3.9	-1.0	-4.4	·
CN1C(=O)C[C@@](C#N)(C(=O)Nc2nc3ccc(F)cc3s2)[C@H]1c1ccccc1	·	·	4.8	-10.2	·	·
Cc1cccc(NC(=S)N(CCN(C)C)Cc2cc3cccc(C)c3[nH]c2=O)c1	0.8	-2.5	-6.7	-7.5	20.1*	-0.6
C=C(C(=O)c1ccccc1)C(C)CC(=O)c1ccccc1 (stereo not given)	-0.9	9.5	-25.4	-18.9	8.5*	-0.6
CC(C)(C)C(=O)Cn1ncc(N2CCCC2)c(Br)c1=O	1.3	2.0	1.2	1.2	-2.8	·
COC(=O)[C@]12C[C@H](CC(=O)N3CCSCC3)C(=O)N(Cc3cccc4ccccc34)C1=C[C@H](C(C)C)O[C@@H]2C1CC1	·	·	-20.7	-8.7	·	·
S=C(NCCCN1CCOCC1)Nc1ccc(Cl)c(Cl)c1	-0.8	-6.4	3.6	3.2	13.8*	-2.6
O=C(NCC1COc2ccccc2O1)C1CCC(CNc2c(N3CCCCC3)c(=O)c2=O)CC1 (stereo not given)	0.1	2.7	-2.5	0.9	8.9*	-0.1
C#CC(C)(O)C1CC(CC(=O)O)C1(C)C (stereo not given)	·	-1.6	·	·	10.0*	-2.3
O=C(Nc1c(-c2ccccc2)nc2ccccn12)c1ccccc1	2.1	0.1	2.3	2.1	-4.8	·
CC(c1nnnn1C1CCCCC1)N(Cc1ccccc1)Cc1cccnc1 (stereo not given)	0.5	3.8	-4.4	-12.2	11.3*	0.7
Nc1nc(=S)ss1	1.5	-4.6	18.2	10.4	38.1*	28.1*
COc1ccc(N2CC(NS(=O)(=O)c3ccc4ccccc4c3)CC2=O)cc1OC (stereo not given)	-0.1	9.5	-5.7	-5.6	-2.4	·
CCC(C)(C)n1nnnc1C(c1ccc(C)cc1)N1CCN(Cc2ccc3c(c2)OCO3)CC1 (stereo not given)	0.0	-6.8	-9.8	-2.5	8.7*	-1.4
O=C(OCC#CCSc1nnc(-c2ccc3ccccc3c2)o1)c1cccs1	·	·	1.5	-8.0	·	·
Cn1cc(/C=C/C(=O)c2ccccc2)c2ccccc21	1.2	1.1	-4.5	-5.2	9.1*	-2.6
c1cc2c(cc1-c1[nH]ncc1CN1C[C@H]3CC[C@H]1C3)OCO2	0.5	4.6	-4.4	-2.4	12.2*	-2.1
CC(O)(CS(=O)(=O)Cc1ccccc1)C(=O)Nc1ccc(C(F)(F)F)cc1 (stereo not given)	0.8	-3.5	-0.4	-2.8	-4.4	·
C#CCNC(=O)C[C@H]1C[C@@]2(C(=O)OC)C(=C[C@H](C(C)C)O[C@@H]2C2CC2)N(Cc2ccc3c(c2)OCO3)C1=O	·	·	-8.3	-14.1	·	·
CN1C[C@@H]2[C@@H]3C(=O)N(Cc4ccccc4)C(=O)[C@@H]3[C@](Cc3ccccc3)(C1=O)N2C(=O)c1ccc(C(C)(C)C)cc1	-0.8	0.3	5.8	-1.9	8.8*	-0.5
CC(C)Sc1nc2sc(-c3ccccc3)cc2c(=O)n1N	-0.5	2.3	-0.6	-3.3	-2.7	·

High-throughput results: PubChem BioAssay, several laboratories
